Growth inhibition data for 8 compounds are collected here from PubChem BioAssay (NCI).

The nature of this experiment: NCI Yeast Anticancer Drug Screen. Data for the sgs1 strain (AID 173).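 Also: 0% = growth of vehicle-only control cultures.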 As to conditions: S. cerevisiae sgs1 mutant, active compounds read high. Here is the method: Growth inhibition of yeast strains with defined genetic alterations is measured as a screen for potential anti-cancer activity. Selected strains with alterations in DNA damage repair or cell cycle control were exposed to compounds and growth inhibition was measured relative to vehicle treated controls. The strain used in this assay is sgs1

Compounds without any hit were thinned out: in the full panel of roughly 79,000, 15% have a hit. A number with no mark means an inactive call. Calls of active or inactive are those of the source. Rule as the data show it: active = growth inhibition above about 70%; inactive = the rest.

As to `CCOc1ccc(N)c(S)c1`, the growth inhibition (at 1.2 µM) was -3%; the growth inhibition (at 3.7 µM) is 0%; the growth inhibition (at 11.0 µM) was 18%; the growth inhibition (at 33.0 µM) was 97% (active); the growth inhibition (at 100.0 µM) is 96% (active).
`C/C1=C/C2OC(=O)C3(C)C2C(CC2(C)OC1=CC2=O)OC3(O)C(C)C` (stereo not given): the growth inhibition reads like this: (at 1.2 µM) 5%; (at 3.7 µM) -1%; (at 11.0 µM) 26%; (at 33.0 µM) 72% (active); (at 100.0 µM) 92% (active).
Turning to `C/C(=N/NC(=S)Nc1ccccc1C)c1ccccn1`, the growth inhibition runs as follows: (at 1.2 µM) -6%; (at 3.7 µM) -5%; (at 11.0 µM) -5%; (at 33.0 µM) -7%; (at 100.0 µM) -6%.
Take `c1ccc2nc3c(nc2c1)sc1ccccc13`: the growth inhibition was -2% (at 1.2 µM); 20% (at 3.7 µM); 43% (at 11.0 µM); 51% (at 33.0 µM); 37% (at 100.0 µM).
Consider `CNC(=O)OCc1c(COC(=O)NC)c(C)n(-c2ccc(Br)cc2)c1C`, for which the growth inhibition by setting is: (at 1.2 µM) 15%; (at 3.7 µM) 12%; (at 11.0 µM) 19%; (at 33.0 µM) 32%; (at 100.0 µM) 96% (active).
With `CCCCCCCN1C(=O)c2ccccc2C1=O`, the growth inhibition by setting is: (at 1.2 µM) 0%; (at 3.7 µM) -1%; (at 11.0 µM) 2%; (at 33.0 µM) 14%; (at 100.0 µM) 44%.
In the case of `O=C1c2ccccc2-c2cc3ccccc3c(=O)n21`, the growth inhibition reads like this: (at 1.2 µM) 22%; (at 3.7 µM) 14%; (at 11.0 µM) 47%; (at 33.0 µM) 76% (active); (at 100.0 µM) 77% (active).
The corresponding values for `COC(=N)c1ccc(O)c(C)c1` are -1%, -1%, -1%, -2% and -2%.
